A549 tox-1 = Nrf2 qHTS screen for inhibitors: counterscreen for cytotoxicity; A549 ARE-Fluc cells, CellTiter-Fluor viability, 18-24 h; Potency, µM (highest dose often 46 µM), actives largely listed as inhibitors; hit rate 0.16% among 390,000; AID 504648, 2011
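A549 ARE-Fluc cells in 5% FBS OPTI-MEM, 5000 cells/well, rested 2 h then exposed to compounds in concentration-response for 18-24 h at 37 °C. Viability by CellTiter-Fluor fluorescence (Ex 405/Em 525) after 30 min; luciferase luminescence (BugLite, 15 min, RT) read afterwards.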
rTrxR1 inhibitor = qHTS Assay for Inhibitors of Mammalian Selenoprotein Thioredoxin Reductase 1 (TrxR1): qHTS | Thioredoxin reductase 1, cytoplasmic (Rattus norvegicus), O89049 | recombinant rTrxR1, NADPH fluorescence consumption, selenite substrate | Potency, µM (series often up to 114 µM), actives largely listed as inhibitors | hit rate 1% among 390,000 | AID 588453, 2011; further: nearly all actives have a fitted effect of over 65% in size
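Rat TrxR1 (90 nM in the dispensed reagent) was pre-reduced with 400 uM NADPH for 5 min at room temperature, then incubated with compound for 15 min. After 400 uM selenite was added, NADPH fluorescence (Ex 340/Em 450 nm) was followed for 8 min.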
Nrf2 activator = qHTS of Nrf2 Activators | AREc32 ARE-luciferase reporter (MCF7-derived line), luminescence, 24 h | Potency, µM (top dose mostly 46.1 µM), hits mostly activators | hit rate 0.31% among 410,000; further: nearly all actives have a fitted effect of over 65% in size
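For detection, Steady-Glo was added and plates sat 30 min at RT; before that, AREc32_Fluc cells grown overnight in OPTI-MEM/5% FBS had been treated with 23 nL compound for 24 hr at 37 deg C.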
Nrf2 block = Nrf2 qHTS screen for inhibitors. Potency, µM (top dose mostly 46 µM), hits mostly inhibitors. A549 ARE-Fluc reporter, luciferase luminescence, 18-24 h. hit rate 2.1% among 360,000; further: nearly all actives have a fitted effect of over 60% in size
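In this cell-based qHTS, ARE-driven firefly luciferase in A549 cells reports Nrf2 activity; the luminescent signal after BugLite lysis is the measured value, with a prior CellTiter-Fluor read for cell health.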
TrxR1 substrate = qHTS Assay for Substrates of Mammalian Selenoprotein Thioredoxin Reductase 1 (TrxR1): qHTS; AID 588456, 2011; purified TrxR1 substrate turnover, NADPH consumption readout; hit rate 0.01% among 390,000; Potency, µM (series often up to 114 µM); Thioredoxin reductase 1, cytoplasmic (Rattus norvegicus), O89049; further: nearly all actives have a fitted effect of over 50% in size
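Rat TrxR1, dispensed at 90 nM, was prereduced with 400 uM NADPH (final) for 5 min at ~22 deg C, then incubated with compound 15 min before 400 uM selenite. A first-read NADPH fluorescence drop versus no-compound background flagged substrates.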
GALK inhibitor = qHTS Assay for Inhibitors of Human Galactokinase (GALK); Purified GALK, Kinase-Glo residual ATP luminescence; hit rate 0.007% among 270,000; P51570; AID 1868, 2009; Potency, µM (titrated, usually from 57.5 µM), most hits filed as inhibitors
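Luminescence from leftover ATP (Ultra-Glo luciferase/luciferin) served as read-out after a 1 h room-temperature reaction of 5 nM GALK with 35 uM ATP and 100 uM galactose.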
FLuc counter 3 = Nrf2 qHTS screen for inhibitors: Purified Fluc Biochemical Counterscreen for Hit Validation; Potency, µM (highest dose often 57.5 µM), most hits filed as inhibitors; AID 720522, 2013; shares compounds with Nrf2 block; hit rate 4% among 1,400; purified firefly luciferase, luminescence inhibition; further: nearly all actives have a fitted effect of over 65% in size
Target sequence (P08659 whole entry, looked up): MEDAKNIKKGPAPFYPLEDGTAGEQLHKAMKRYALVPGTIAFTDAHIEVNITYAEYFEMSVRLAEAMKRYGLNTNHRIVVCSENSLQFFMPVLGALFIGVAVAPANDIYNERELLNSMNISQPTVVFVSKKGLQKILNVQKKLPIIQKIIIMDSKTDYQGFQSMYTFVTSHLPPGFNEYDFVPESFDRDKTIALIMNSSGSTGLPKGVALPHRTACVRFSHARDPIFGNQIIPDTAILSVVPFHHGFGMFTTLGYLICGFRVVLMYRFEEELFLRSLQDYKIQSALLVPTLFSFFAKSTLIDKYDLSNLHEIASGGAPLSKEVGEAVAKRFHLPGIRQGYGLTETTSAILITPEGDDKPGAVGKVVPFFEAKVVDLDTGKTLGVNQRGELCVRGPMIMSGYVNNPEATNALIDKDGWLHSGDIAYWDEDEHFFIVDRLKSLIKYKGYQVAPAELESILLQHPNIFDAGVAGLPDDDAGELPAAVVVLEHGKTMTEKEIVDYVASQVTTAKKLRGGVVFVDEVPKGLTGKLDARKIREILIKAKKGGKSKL
A549 tox-2 = Nrf2 qHTS screen for inhibitors: A549 ARE-Fluc Cytotoxicity Counterscreen for Hit Validation; hit rate 2% among 1,400; AID 720523, 2013; shares compounds with Nrf2 block; Potency, µM (titrated, usually from 46.1 µM), hits mostly inhibitors; A549 ARE-Fluc cells, cytotoxicity counterscreen;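 further: cells exposed to compounds for 18 to 24 hours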
Nrf2 ARE inh = Nrf2 qHTS screen for inhibitors: Nrf2 A549 ARE-Fluc Confirmation Assay for Hit Validation; AID 720524, 2013; hit rate 74% among 1,400; A549 ARE-firefly luciferase reporter, luminescence; Potency, µM (titrated, usually from 46.1 µM), usual class: inhibitors; shares compounds with Nrf2 block; further: nearly all actives have a fitted effect of over 65% in size
Numbers stand for hits; n = inactive; u = inconclusive; x = no result given; [ ] = dose if it differs, or a comment. Only some compounds are listed: those with a hit (about 3% of all), similar ones and a draw of the others. The call rests on the fitted dose curve; in most records, active means well fitted curve in the direction sought with a large enough effect; inconclusive means small, poorly fitted or top-dose-only effect, or another doubt; inactive means no such curve, though single readings can be large; an effect the other way counts as inactive or inconclusive.

SMILES	A549 tox-1	rTrxR1 inhibitor	Nrf2 activator	Nrf2 block	TrxR1 substrate	GALK inhibitor	FLuc counter 3	A549 tox-2	Nrf2 ARE inh
CCOc1cc(/C=C/c2ccc3cccc([N+](=O)[O-])c3n2)ccc1OCC(=O)N(C)C	n	n	n	u	n	n	x	x	x
CC(=O)N=c1sc2ccccc2n1C	n	n	n	n	n	n	x	x	x
C=C(c1nc2ccccc2s1)C1Cc2cccc3c2N(CCC3)C1 (configuration not stated)	x	n	x	x	n	x	12µM	n	2.6µM
O=C(c1cc2nc(-c3ccc(F)cc3)cc(C(F)(F)F)n2n1)N1CCCCC1c1cccnc1 (configuration not stated)	u	n	n	4.6µM	n	n	n	n	6.5µM
Cc1ccc2[nH]cc(/C=C/c3cc[n+](C)cc3)c2c1	n	n	n	1.8µM	n	n	n	n	1.3µM
CN(CC(=O)Nc1ccc(Cl)c(C(F)(F)F)c1)C(=O)C1CCC1	n	n	n	n	n	x	x	x	x
Cc1cc(=O)n(CC(=O)N2CCN(c3ccccc3F)CC2)c2c1c(C)nn2C	n	n	n	8.2µM	n	x	n	n	u
N#Cc1c(NC(=O)c2ccccc2)sc2c1CCCCC2	n	n	n	u	n	n	x	x	x
O=c1[nH]c(=O)n([C@@H]2O[C@H](CO)[C@@H](O)[C@H]2O)cc1F	x	n	x	x	n	x	n	u	n
COc1ccc(-c2nc(-n3c(C)c(C(C)=O)c(C(C)=O)c3C)sc2C)cc1OC	n	n	n	n	n	n	x	x	x
COc1ccc(NS(=O)(=O)c2ccc(NC(=O)c3ccc(N(C)S(C)(=O)=O)cc3)cc2)c(OC)c1	n	n	n	1.84µM	n	n	n	n	2.59µM
CCCCCCCCCn1ccc(=N)cc1	u	n	n	3.26µM	n	n	n	n	8.2µM
CC(=O)c1cn(CCOc2ccccc2C)c2ccccc12	n	n	n	4.6µM	n	n	n	n	6.5µM
Cc1ccc(-c2noc(CSc3nnc(C)n3-c3ccc(C)cc3)n2)cc1	n	n	n	u	n	x	x	x	x
CCOC(=O)N1CCN(Cc2nc3cc(NC(=O)c4cccc(C)c4)ccc3n2C(C)C)CC1	u	n	n	n	n	x	x	x	x
O=C(CSc1nc2ccc([N+](=O)[O-])cc2[nH]1)c1ccc2ccccc2c1	u	n	n	u	n	n	x	x	x
CCN(CC)CCCNC(=O)CN1C(=O)COc2ccc(S(=O)(=O)N3CCC(C)CC3)cc21	n	n	n	n	n	x	x	x	x
Cn1c(=O)n(-c2ccc(C(C)(C)C#N)cc2)c2c3cc(-c4cnc5ccccc5c4)ccc3ncc21	x	n	x	x	n	x	n	u	0.92µM
Cc1ccc(C)c(NC(=O)Cn2c(=O)n(Cc3cccs3)c(=O)c3cccnc32)c1	n	n	n	n	n	x	x	x	x
CCOc1ccc(CC(=N)C2=C(O)CC(C)(C)CC2=O)cc1OCC	n	n	n	n	n	n	x	x	x
O=NNc1nc2ccccc2n1Cc1ccccc1	u	n	n	6.5µM	n	n	n	n	6.5µM
Cn1c(=O)c2c(nc(NCc3ccco3)n2C/C=C/c2ccccc2)n(C)c1=O	u	n	n	4.1µM	n	n	n	n	7.3µM
CC(NNC(=S)N1CCN(c2ccccn2)CC1)c1nccc2ccccc12 (configuration not stated)	u	n[11.4 µM]	n	5.8µM	n	x	n	u	u
CCn1c(=N)n(CC(=O)c2cccc([N+](=O)[O-])c2)c2ccccc21	n	n	u	u	n	n	x	x	x
CCN1CCN(C(=S)c2ccc(-c3ccccc3)cc2)CC1	n	n	n	5.17µM	n	n	u	n	6.51µM
SMILES	A549 tox-1	rTrxR1 inhibitor	Nrf2 activator	Nrf2 block	TrxR1 substrate	GALK inhibitor	FLuc counter 3	A549 tox-2	Nrf2 ARE inh
CC(=O)C1(O)Cc2c(O)c3c(c(O)c2C(OC2CC(N)C(O)C(C)O2)C1)C(=O)c1c(O)cccc1C3=O (configuration not stated)	x	n	x	x	n	x	n	u	0.46µM
CC1=C(C(=O)Nc2ccc(C)cc2C)C(c2ccccc2F)n2nc(SCC(=O)c3ccc(C)cc3)nc2N1 (configuration not stated)	n	n	n	x	n	x	x	x	x
CCCCCCCn1c2c(c(=N)c3c1CCC3)CCCC2	u	n	n	0.52µM	n	n	n	n	1.8µM
O=C1CC(c2ccco2)Cc2[nH]c(=O)c(C(=O)Nc3ccccc3)cc21 (configuration not stated)	x	n	x	x	n	x	n	n	u
CC1(c2ccc3ccccc3c2)NC(=O)N(CC(=O)N2CCN(Cc3ccccc3)CC2)C1=O (configuration not stated)	u	n	n	1.3µM	n	x	n	n	4.61µM
CCN(CC)C(=O)c1oc2ccc(S(=O)(=O)N3CC(C)CC(C)C3)cc2c1C (configuration not stated)	n	n	n	8.2µM	n	n	n	n	8.2µM
COC(=O)c1c(NC(=O)CCCOc2cccc(C)c2)sc2c1C(C(=O)OC)CC2 (configuration not stated)	n	n	n	n	n	x	x	x	x

Screening results: PubChem BioAssay, National Center for Advancing Translational Sciences (NCATS)
